# Laboratory results: paper PMC7862700, “An all-to-all approach to the identification of sequence-specific readers for epigenetic DNA modifications on cytosine”
# Experiments:
# Test in all cases: DAPPL (digital affinity profiling via proximity ligation, sequencing); 10 mM Tris-HCl pH 7.5, 50 mM NaCl, 1 mM DTT, 4% glycerol, room temperature, 30 min; GST-TFs on glutathione beads, 16-mer random dsDNA library, 0.1% formaldehyde crosslink after washing; high values mean tight binding
# Details in all cases: protein: recombinant; tags: N-terminal GST; dsDNA, one strand shown
# FEV = target: T1, FEV (Homo sapiens, UniProt Q99581 1-238)
# T1 sequence: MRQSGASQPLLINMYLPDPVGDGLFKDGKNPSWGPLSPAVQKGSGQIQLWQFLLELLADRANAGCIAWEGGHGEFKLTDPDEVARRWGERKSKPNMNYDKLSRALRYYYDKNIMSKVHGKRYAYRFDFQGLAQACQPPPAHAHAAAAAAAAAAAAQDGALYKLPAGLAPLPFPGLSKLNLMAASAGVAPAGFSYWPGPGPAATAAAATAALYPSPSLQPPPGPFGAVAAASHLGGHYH
# How it was run: (§1)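 GST fusions of human transcription factors were expressed in yeast and captured with glutathione beads. Once given DNA barcodes and pooled alongside a tag-only sample, they were incubated for 30 min at room temperature with 200 nmole of a random double-stranded 16-mer DNA library in Tris/NaCl/DTT/glycerol buffer, then washed, crosslinked (0.1% formaldehyde), proximity-ligated, PCR-amplified and sequenced on an Illumina NextSeq500. The binding signal of each hexamer is its read frequency for a factor divided by its frequency for the tag-only sample.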
# ETV5 = ETV5 (Homo sapiens, UniProt P41161 1-510)
# How it was run: as §1
# SPIC = target: T2, SPIC (Homo sapiens, UniProt Q8N5J4 1-248)
# T2 sequence: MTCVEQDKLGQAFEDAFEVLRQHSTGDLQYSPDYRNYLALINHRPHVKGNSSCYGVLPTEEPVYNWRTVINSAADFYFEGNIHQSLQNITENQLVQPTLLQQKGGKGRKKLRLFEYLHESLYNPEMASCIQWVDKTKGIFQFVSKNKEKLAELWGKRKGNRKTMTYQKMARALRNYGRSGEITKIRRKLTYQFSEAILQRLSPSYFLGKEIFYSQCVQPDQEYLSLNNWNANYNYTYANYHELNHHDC
# How it was run: as §1
# ELF4 = ELF4 (Homo sapiens, UniProt Q99607 1-663)
# How it was run: as §1
# ELK4 = target: T3, ELK4 (Homo sapiens, UniProt P28324-2 1-405)
# T3 sequence: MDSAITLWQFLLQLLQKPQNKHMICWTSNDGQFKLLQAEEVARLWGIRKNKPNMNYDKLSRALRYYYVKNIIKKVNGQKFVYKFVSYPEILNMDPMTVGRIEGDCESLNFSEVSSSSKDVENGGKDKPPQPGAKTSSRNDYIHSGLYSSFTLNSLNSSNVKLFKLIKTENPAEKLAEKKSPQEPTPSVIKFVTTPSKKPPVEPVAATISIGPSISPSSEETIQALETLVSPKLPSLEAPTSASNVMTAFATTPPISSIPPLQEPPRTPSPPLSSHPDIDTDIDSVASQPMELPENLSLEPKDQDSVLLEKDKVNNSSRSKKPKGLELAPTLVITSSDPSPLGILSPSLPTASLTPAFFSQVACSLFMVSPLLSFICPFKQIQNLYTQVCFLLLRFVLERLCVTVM
# How it was run: as §1
# ETV2 = target: T4, ETV2 (Homo sapiens, UniProt O00321 1-342)
# T4 sequence: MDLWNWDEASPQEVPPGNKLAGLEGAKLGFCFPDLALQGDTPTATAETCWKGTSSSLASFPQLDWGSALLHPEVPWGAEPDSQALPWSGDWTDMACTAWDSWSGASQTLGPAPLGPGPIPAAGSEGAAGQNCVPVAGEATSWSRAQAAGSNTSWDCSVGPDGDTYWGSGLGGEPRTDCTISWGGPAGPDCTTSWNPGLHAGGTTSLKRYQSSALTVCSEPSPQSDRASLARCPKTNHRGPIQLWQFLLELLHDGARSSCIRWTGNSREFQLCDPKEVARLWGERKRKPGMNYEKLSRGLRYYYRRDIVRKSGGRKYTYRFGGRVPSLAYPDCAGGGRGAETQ
# How it was run: as §1
# ELF3 = target: T5, ELF3 (Homo sapiens, UniProt P78545 1-371)
# T5 sequence: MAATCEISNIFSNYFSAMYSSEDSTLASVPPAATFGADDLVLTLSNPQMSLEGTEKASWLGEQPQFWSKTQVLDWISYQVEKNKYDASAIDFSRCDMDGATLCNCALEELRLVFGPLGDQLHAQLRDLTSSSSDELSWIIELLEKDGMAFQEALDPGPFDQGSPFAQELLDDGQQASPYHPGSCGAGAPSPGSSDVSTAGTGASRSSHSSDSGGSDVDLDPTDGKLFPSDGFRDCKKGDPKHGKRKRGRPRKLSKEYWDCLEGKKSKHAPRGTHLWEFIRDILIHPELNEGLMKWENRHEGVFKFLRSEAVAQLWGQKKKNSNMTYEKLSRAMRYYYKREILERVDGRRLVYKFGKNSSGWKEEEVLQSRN
# How it was run: as §1
# ETV1 = ETV1 (Homo sapiens, UniProt P50549 1-477)
# How it was run: as §1
# ERF = target: T6, ERF (Homo sapiens, UniProt P50548 1-548)
# T6 sequence: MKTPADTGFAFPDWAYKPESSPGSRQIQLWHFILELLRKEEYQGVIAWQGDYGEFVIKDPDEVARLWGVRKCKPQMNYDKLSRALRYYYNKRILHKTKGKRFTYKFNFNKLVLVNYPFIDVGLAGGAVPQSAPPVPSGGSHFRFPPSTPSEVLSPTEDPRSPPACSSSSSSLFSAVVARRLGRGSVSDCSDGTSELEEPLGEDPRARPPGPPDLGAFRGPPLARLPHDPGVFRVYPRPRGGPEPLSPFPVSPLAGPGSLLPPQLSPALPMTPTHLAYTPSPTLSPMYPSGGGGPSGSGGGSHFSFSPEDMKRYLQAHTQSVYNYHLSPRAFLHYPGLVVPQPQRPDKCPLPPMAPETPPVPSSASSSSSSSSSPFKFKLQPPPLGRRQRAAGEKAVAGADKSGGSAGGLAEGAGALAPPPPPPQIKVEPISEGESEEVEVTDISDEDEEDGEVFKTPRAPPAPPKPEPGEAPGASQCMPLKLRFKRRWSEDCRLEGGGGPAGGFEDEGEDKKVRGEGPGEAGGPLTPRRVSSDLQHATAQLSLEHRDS
# How it was run: as §1
# ETV3L = target: T7, ETV3L (Homo sapiens, UniProt Q6ZN32 1-361)
# T7 sequence: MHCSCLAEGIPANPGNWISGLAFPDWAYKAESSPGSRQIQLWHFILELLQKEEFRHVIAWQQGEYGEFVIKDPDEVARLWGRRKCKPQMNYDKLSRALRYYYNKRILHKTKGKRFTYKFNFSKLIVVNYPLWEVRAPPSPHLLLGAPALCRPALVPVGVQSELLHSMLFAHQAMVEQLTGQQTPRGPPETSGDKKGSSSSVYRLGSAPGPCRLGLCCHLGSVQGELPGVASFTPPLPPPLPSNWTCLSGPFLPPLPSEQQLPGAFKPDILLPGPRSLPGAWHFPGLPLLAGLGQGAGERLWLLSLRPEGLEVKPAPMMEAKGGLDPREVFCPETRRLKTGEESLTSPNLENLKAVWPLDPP
# How it was run: as §1
# ETS2 = target: T8, ETS2 (Homo sapiens, UniProt P15036 1-469)
# T8 sequence: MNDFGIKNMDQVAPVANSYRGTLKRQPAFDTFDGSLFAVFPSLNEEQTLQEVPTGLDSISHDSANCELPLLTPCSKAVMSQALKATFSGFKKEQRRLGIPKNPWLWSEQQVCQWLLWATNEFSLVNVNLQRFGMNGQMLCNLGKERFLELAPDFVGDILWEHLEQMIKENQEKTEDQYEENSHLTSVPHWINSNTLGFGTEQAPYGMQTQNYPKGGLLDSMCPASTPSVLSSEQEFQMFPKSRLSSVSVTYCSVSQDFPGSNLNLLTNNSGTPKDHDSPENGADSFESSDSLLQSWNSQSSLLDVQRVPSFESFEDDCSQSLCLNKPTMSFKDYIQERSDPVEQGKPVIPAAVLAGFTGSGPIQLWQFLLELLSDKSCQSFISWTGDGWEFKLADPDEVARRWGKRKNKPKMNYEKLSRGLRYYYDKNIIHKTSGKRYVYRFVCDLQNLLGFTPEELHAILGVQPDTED
# How it was run: as §1
# SPDEF = target: T9, SPDEF (Homo sapiens, UniProt O95238 1-335)
# T9 sequence: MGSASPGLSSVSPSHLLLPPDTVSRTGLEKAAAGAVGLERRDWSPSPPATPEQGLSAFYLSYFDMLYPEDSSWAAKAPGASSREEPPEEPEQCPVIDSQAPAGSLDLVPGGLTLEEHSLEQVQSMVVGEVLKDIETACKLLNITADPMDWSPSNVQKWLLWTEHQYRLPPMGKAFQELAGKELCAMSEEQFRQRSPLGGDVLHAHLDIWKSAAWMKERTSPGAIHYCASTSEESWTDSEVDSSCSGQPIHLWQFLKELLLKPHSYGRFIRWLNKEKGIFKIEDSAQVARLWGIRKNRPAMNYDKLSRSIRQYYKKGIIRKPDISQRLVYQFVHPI
# How it was run: as §1
# ETV7 = target: T10, ETV7 (Homo sapiens, UniProt Q9Y603 1-341)
# T10 sequence: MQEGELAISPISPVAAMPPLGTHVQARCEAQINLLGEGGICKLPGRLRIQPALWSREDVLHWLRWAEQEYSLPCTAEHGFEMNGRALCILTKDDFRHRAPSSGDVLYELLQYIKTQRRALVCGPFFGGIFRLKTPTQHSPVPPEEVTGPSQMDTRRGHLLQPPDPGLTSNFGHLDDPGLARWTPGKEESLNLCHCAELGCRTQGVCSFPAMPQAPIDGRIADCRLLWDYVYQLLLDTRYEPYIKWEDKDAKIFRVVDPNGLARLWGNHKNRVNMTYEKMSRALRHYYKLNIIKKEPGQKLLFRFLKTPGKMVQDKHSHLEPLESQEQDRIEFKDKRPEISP
# How it was run: as §1
# ELF5 = target: T11, ELF5 (Homo sapiens, UniProt Q9UKW6-2 1-255)
# T11 sequence: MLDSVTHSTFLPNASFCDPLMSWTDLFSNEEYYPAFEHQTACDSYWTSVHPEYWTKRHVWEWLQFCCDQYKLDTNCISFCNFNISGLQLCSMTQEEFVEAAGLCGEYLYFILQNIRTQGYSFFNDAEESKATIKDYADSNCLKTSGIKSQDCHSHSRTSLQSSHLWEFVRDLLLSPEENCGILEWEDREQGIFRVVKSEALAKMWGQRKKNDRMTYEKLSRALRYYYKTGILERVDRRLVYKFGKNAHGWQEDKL
# How it was run: as §1
# ETV3 = target: T12, ETV3 (Homo sapiens, UniProt P41162-2 1-143)
# T12 sequence: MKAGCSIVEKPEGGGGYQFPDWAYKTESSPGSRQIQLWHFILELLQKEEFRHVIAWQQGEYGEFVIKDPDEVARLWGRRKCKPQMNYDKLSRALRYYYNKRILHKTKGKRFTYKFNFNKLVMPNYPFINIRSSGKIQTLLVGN
# How it was run: as §1
# ETV6 = ETV6 (Homo sapiens, UniProt P41212 1-452)
# How it was run: as §1
# Chain of ETV5 (P41161 whole entry): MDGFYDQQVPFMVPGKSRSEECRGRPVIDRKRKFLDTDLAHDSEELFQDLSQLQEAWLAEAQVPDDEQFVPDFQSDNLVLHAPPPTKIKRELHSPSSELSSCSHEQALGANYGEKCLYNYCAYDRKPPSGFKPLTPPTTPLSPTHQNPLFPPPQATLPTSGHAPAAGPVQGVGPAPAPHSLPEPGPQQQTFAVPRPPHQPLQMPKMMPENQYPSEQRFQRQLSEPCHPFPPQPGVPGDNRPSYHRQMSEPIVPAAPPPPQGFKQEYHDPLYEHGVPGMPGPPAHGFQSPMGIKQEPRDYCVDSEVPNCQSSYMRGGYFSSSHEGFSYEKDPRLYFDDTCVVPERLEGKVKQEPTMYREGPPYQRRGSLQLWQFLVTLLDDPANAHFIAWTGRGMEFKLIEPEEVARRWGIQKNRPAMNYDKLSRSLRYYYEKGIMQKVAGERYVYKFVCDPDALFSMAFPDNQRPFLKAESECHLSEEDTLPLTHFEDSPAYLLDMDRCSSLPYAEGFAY
# Chain of ELF4 (Q99607 whole entry): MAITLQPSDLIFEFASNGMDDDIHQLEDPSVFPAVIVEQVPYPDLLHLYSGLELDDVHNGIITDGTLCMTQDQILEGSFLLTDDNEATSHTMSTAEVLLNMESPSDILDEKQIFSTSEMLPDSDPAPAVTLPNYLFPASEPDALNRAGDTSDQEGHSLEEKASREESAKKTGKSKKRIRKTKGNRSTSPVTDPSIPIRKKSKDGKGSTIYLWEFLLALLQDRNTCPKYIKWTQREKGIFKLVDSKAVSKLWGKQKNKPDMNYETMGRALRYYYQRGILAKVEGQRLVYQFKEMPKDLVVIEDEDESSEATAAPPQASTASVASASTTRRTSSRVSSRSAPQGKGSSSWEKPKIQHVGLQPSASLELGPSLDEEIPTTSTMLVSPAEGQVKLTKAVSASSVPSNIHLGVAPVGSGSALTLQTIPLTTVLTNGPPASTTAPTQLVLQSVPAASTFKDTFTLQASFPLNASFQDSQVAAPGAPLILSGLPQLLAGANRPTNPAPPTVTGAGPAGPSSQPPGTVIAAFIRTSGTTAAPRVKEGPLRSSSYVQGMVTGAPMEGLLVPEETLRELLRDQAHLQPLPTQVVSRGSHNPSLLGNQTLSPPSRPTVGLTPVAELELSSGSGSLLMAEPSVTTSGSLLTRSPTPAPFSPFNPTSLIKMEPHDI
# Chain of ETV1 (P50549 whole entry): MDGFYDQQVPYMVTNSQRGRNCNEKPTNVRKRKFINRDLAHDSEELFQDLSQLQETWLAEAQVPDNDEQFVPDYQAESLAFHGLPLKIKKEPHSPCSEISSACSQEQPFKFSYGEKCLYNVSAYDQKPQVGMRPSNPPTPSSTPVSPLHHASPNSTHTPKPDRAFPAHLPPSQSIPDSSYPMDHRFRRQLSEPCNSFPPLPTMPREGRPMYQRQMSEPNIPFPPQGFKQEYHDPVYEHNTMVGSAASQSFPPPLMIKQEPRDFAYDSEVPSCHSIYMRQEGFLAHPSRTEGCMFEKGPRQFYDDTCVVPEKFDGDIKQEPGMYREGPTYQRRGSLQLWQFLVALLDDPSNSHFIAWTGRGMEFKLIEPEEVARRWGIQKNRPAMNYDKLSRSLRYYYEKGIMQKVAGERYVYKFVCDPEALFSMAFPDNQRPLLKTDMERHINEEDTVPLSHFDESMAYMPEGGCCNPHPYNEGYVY
# Chain of ETV6 (P41212 whole entry): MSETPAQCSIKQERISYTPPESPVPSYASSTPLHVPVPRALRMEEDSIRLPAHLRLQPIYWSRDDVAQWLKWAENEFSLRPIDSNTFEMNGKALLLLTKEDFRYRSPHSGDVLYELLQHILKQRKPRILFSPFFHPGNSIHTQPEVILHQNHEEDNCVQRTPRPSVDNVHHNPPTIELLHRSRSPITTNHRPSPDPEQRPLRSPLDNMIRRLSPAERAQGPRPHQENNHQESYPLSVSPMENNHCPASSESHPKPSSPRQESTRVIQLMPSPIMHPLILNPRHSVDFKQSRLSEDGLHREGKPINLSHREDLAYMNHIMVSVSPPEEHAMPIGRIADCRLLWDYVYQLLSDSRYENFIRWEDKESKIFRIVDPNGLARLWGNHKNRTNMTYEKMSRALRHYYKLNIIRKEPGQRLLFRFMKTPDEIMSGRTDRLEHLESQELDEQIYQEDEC
sequence,measurement,setting,value
CAACCC,binding signal,FEV,"1.21 fold enrichment (6-mer frequency, TF over GST control)"
same,binding signal,ETV5,"1.23 fold enrichment (6-mer frequency, TF over GST control)"
same,binding signal,SPIC,"1.23 fold enrichment (6-mer frequency, TF over GST control)"
same,binding signal,ELF4,"1.34 fold enrichment (6-mer frequency, TF over GST control)"
same,binding signal,ELK4,"1.22 fold enrichment (6-mer frequency, TF over GST control)"
same,binding signal,ETV2,"1.17 fold enrichment (6-mer frequency, TF over GST control)"
same,binding signal,ELF3,"1.34 fold enrichment (6-mer frequency, TF over GST control)"
same,binding signal,ETV1,"1.18 fold enrichment (6-mer frequency, TF over GST control)"
same,binding signal,ERF,"1.22 fold enrichment (6-mer frequency, TF over GST control)"
same,binding signal,ETV3L,"1.25 fold enrichment (6-mer frequency, TF over GST control)"
same,binding signal,ETS2,"1.28 fold enrichment (6-mer frequency, TF over GST control)"
same,binding signal,SPDEF,"1.2 fold enrichment (6-mer frequency, TF over GST control)"
same,binding signal,ETV7,"1.15 fold enrichment (6-mer frequency, TF over GST control)"
same,binding signal,ELF5,"1.2 fold enrichment (6-mer frequency, TF over GST control)"
same,binding signal,ETV3,"1.27 fold enrichment (6-mer frequency, TF over GST control)"
same,binding signal,ETV6,"1.22 fold enrichment (6-mer frequency, TF over GST control)"
GATGTC,binding signal,FEV,"1.59 fold enrichment (6-mer frequency, TF over GST control)"
same,binding signal,ETV5,"1.37 fold enrichment (6-mer frequency, TF over GST control)"
same,binding signal,SPIC,"1.23 fold enrichment (6-mer frequency, TF over GST control)"
same,binding signal,ELF4,"1.24 fold enrichment (6-mer frequency, TF over GST control)"
same,binding signal,ELK4,"1.15 fold enrichment (6-mer frequency, TF over GST control)"
same,binding signal,ETV2,"1.24 fold enrichment (6-mer frequency, TF over GST control)"
same,binding signal,ELF3,"1.25 fold enrichment (6-mer frequency, TF over GST control)"
same,binding signal,ETV1,"1.3 fold enrichment (6-mer frequency, TF over GST control)"
same,binding signal,ERF,"1.29 fold enrichment (6-mer frequency, TF over GST control)"
same,binding signal,ETV3L,"1.31 fold enrichment (6-mer frequency, TF over GST control)"
same,binding signal,ETS2,"1.33 fold enrichment (6-mer frequency, TF over GST control)"
same,binding signal,SPDEF,"1.53 fold enrichment (6-mer frequency, TF over GST control)"
same,binding signal,ETV7,"1.27 fold enrichment (6-mer frequency, TF over GST control)"
same,binding signal,ELF5,"1.42 fold enrichment (6-mer frequency, TF over GST control)"
same,binding signal,ETV3,"1.32 fold enrichment (6-mer frequency, TF over GST control)"
same,binding signal,ETV6,"1.21 fold enrichment (6-mer frequency, TF over GST control)"
